Test results published in PubChem BioAssay (Tox21).
Inconclusive results are not listed. Active and inactive are the calls of the source. Unless noted, calls follow the shape of the dose curve; as a rule, active = well fitted curve in the direction sought with a large enough effect in the repeat runs; inconclusive = weak or mixed curves; inactive = no such curve, though single readings can be large; an effect the other way counts as inactive or inconclusive.

Assays:
[1] = qHTS assay to identify small molecule antagonists of the estrogen related receptor (ERR) signaling pathway from Tox21 library - cell viability counter screen (AID 1224834); also: nearly all actives have a fitted effect of over 30% in size; also: potency is read from the fitted curve at half-maximal effect
Method in brief: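 Seeded ERR cells were rested 6 h at 37 C/5% CO2 before compounds, positive and negative controls or DMSO were added. Incubation continued for 17.5 h, and viability was then quantified by CellTiter-Fluor fluorescence.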

[2] = target: Luciferin 4-monooxygenase (Photinus pyralis) (UniProt P08659); experiment: qHTS assay to identify small molecule inhibitors of firefly luciferase (AID 1224835); also: nearly all actives have a fitted effect of over 25% in size; also: potency is read from the fitted curve at half-maximal effect
Method in brief: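 Biochemical qHTS: compounds run as interplate titrations against purified firefly enzyme, with D-luciferin and ATP each at its KM concentration. Light output recorded by CCD imaging.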

[3] = qHTS assay to identify small molecule antagonists of the constitutive androstane receptor (CAR) signaling pathway - cell viability counter screen (AID 1224837); also: nearly all actives have a fitted effect of over 45% in size; also: potency is read from the fitted curve at half-maximal effect
Method in brief: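 To flag cytotoxic false antagonists, HepG2 hCAR/CYP2B6-2.2kb cells were treated 23 hr with 15-concentration compound series and 50 nM CITCO at 37 C/5% CO2; CellTiter-Fluor fluorescence was the measured end point.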

[4] = target: Nuclear receptor subfamily 1 group I member 3 (Homo sapiens) (UniProt Q14994); experiment: qHTS assay to identify small molecule antagonists of the constitutive androstane receptor (CAR) signaling pathway (AID 1224838);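 also: HepG2 cells stably expressing hCAR with CYP2B6 luciferase reporter stimulated by CITCO; nearly all actives have a fitted effect of over 40% in size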
Method in brief: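 Human hepatoma HepG2 cells expressing hCAR and a CYP2B6 promoter (2.2 kb) luciferase construct; compound titration (15 points) with 50 nM CITCO final, 24 h at 37 C/5% CO2; luminescence via ONE-Glo after 30 min at room temperature.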

[5] = target: Nuclear receptor subfamily 1 group I member 3 (Homo sapiens) (UniProt Q14994); experiment: qHTS assay to identify small molecule agonists of the constitutive androstane receptor (CAR) signaling pathway (AID 1224839); also: nearly all actives have a fitted effect of over 15% in size; also: potency is read from the fitted curve at half-maximal effect
Method in brief: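 Readout: firefly luciferase luminescence via ONE-Glo. System: HepG2 double-stable for hCAR and CYP2B6-2.2kb. Conditions: 15-point compound titration, PK11195 at 0.75 uM final, 24 h incubation.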

[6] = qHTS assay to identify small molecule antagonists of the estrogen related receptor signaling pathway with the pleiotropic PPARgamma coactivator (PGC) from Tox21 10K library (AID 1224841; call rule not given here; also: series mostly up to about 92 µM; actives are mostly falling curves and most rising ones were filed inactive; nearly all actives have a fitted effect of over 50% in size)
Method in brief: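 Test chemicals dissolved in DMSO were applied to pre-incubated (6 h) PGC/ERR cells at 2,000 cells/well for an 18 h, 37 C treatment; reporter luminescence was then read using One-Glo.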

[7] = qHTS assay to identify small molecule agonists of the estrogen related receptor signaling pathway with the pleiotropic PPARgamma coactivator (PGC) from Tox21 10K library (AID 1224842); also: nearly all actives have a fitted effect of over 15% in size; also: potency is read from the fitted curve at half-maximal effect
Method in brief: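 PGC/ERR reporter cell line, 2,000 cells per well, incubated 6 h at 37 C before 23 nL compound in DMSO was added. After 18 h at 37 C, One-Glo luminescence read following 30 min at room temperature.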

[8] = target: Thyrotropin receptor (Homo sapiens) (UniProt P16473); experiment: qHTS assay to identify small molecule agonists of the thyroid stimulating hormone receptor (TSHR) signaling pathway (AID 1224843; calls by dose curve; also: nearly all actives have a fitted effect of over 45% in size)
Method in brief: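 Agonist-mode screen: TSHR HEK293 cells received test chemicals for half an hour at room temperature, then HTRF cAMP detection reagents for one hour prior to fluorescence measurement. Each chemical ran as a 15-concentration series, triplicated.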

[9] = qHTS assay to identify small molecule agonists of the constitutive androstane receptor (CAR) signaling pathway - cell viability counter screen (AID 1224836); also: nearly all actives have a fitted effect of over 45% in size; also: potency is read from the fitted curve at half-maximal effect
Method in brief: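 Double-stable HepG2 hepatoma cells (hCAR plus CYP2B6-2.2kb) are treated for 23 h at 37 C with test compounds in 15-point concentration series. PK11195 at 0.75 uM final is co-added. Cell viability is quantified by CellTiter-Fluor.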

[10] = qHTS assay to identify small molecule antagonists of the estrogen related receptor signaling pathway with the pleiotropic PPARgamma coactivator (PGC) from Tox21 10K library - cell viability counter screen (AID 1224840; active = well fitted cell-killing curve with a large enough effect in the repeat runs, not every such curve was filed as active; also: nearly all actives have a fitted effect of over 40% in size; also: potency is read from the fitted curve at half-maximal effect)
Method in brief: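 Seeded PGC/ERR cells (2,000/well, 6 h, 37 C/5% CO2) get compound by pin tool; 17.5 h incubation at 37 C; CellTiter-Fluor added, 30 min, fluorescence measured.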

Measured: Potency

Chain of Thyrotropin receptor (Homo sapiens) (P16473 whole entry, looked up): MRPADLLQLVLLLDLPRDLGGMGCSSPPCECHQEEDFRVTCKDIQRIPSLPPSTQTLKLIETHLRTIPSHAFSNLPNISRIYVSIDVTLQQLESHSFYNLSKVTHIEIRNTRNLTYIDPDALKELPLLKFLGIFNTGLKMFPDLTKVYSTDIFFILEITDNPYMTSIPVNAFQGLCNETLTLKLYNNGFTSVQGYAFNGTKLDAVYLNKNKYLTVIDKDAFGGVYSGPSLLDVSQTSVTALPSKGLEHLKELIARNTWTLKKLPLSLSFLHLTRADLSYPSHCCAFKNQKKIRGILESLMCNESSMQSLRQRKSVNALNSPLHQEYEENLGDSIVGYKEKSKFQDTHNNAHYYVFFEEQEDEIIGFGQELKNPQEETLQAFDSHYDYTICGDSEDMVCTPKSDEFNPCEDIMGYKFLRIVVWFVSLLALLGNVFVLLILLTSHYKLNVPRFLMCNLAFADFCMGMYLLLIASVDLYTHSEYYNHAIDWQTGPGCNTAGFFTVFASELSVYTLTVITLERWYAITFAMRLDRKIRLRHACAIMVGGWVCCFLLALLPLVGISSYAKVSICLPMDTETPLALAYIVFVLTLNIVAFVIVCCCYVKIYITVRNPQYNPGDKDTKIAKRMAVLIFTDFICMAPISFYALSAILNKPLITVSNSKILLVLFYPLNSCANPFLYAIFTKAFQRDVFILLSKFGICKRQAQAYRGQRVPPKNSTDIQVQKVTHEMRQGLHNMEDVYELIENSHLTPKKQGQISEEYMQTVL
Chain of Nuclear receptor subfamily 1 group I member 3 (Homo sapiens) (Q14994 whole entry, looked up): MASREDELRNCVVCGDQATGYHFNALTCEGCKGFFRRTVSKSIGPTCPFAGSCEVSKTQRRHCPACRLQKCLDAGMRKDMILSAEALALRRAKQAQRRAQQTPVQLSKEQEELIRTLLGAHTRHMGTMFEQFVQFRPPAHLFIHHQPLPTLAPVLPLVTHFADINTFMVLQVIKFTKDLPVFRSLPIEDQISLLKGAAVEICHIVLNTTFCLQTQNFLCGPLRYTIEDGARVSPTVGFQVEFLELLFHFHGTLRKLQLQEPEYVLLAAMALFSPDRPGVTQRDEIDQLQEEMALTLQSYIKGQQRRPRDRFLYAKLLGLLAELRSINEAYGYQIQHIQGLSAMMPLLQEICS
Chain of Luciferin 4-monooxygenase (Photinus pyralis) (P08659 whole entry, looked up): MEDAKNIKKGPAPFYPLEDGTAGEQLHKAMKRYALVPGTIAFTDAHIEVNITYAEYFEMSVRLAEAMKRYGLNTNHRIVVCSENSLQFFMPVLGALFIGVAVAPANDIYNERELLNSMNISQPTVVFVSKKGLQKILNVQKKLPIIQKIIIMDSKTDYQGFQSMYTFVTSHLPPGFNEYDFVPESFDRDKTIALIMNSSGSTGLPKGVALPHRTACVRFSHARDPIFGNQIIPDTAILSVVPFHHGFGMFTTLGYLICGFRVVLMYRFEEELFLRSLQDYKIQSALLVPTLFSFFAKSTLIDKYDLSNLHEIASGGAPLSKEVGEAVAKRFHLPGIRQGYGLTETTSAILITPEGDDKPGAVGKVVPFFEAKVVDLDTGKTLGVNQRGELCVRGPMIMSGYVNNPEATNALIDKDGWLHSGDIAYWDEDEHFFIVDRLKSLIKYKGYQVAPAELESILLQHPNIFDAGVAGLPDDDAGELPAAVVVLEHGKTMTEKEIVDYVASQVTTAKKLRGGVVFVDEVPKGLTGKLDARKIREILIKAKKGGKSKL

COC(C)(C)CCO
not listed: [9] | [10]
inactive: all other assays above

C[N+](C)(C)CCOC(=O)CCC(=O)OCC[N+](C)(C)C
inactive: [1] | [2] | [9] | [10] | [8]

O=C1C(O)=C(O)C(=O)C(O)=C1O
inactive: [1] | [2] | [3] | [4] | [5] | [10]

CC/C=C\CCOC(=O)CC
inactive: [1] | [2] | [3] | [8]

Clc1ccc2c(c1)CCc1cccnc1C2=C1CCNCC1
inactive: [1] | [2] | [3] | [5]

NC(=O)C(c1ccccc1)(c1ccccc1)[C@@H]1CCN(CCc2ccc3c(c2)CCO3)C1
inactive: [1] | [2] | [3] | [10] | [7] | [8]

Cc1ccc(C(C)OC(=O)C2(C)CCC(C(=O)O)C2(C)C)cc1 (centres undefined)
inactive: [1] | [2] | [3] | [10] | [8]

C=CC(=O)OCCOCCOC(=O)C=C
inactive: [2] | [5]
active: [1] 38.7 µM | [3] 61.4 µM | [10] 30.8 µM | [7] 9.73 µM

CCCCC(CC)COC(=O)CCCCCCCCC(=O)OCC(CC)CCCC (centres undefined)
not listed: [6] | [9]
inactive: all other assays above

COCCCN1CCC(NC(=O)c2cc(Cl)c(N)c3c2OCC3)CC1
not listed: [3] | [4] | [10]
inactive: all other assays above

OC[C@H]1O[C@@H](OCCc2ccc(O)cc2)[C@H](O)[C@@H](O)[C@@H]1O
not listed: [4] | [8] | [9]
inactive: all other assays above

C/C=C(/C(=C/C)c1ccc(OC(C)=O)cc1)c1ccc(OC(C)=O)cc1
inactive: [1] | [2] | [9] | [10] | [8]

CC(CC=O)c1ccccc1 (centres undefined)
not listed: [6] | [7] | [9]
inactive: all other assays above

COc1cc2nc(N3CCN(C(=O)C4COc5ccccc5O4)CC3)nc(N)c2cc1OC (centres undefined)
inactive: [2] | [3] | [4] | [5] | [8]
active: [1] 29.8 µM

CCN(CC)CCNc1ccc(CNC=O)c2sc3ccc(OC)cc3c(=O)c12
active: [1] 7.7 µM | [9] 8.63 µM | [10] 6.11 µM
inactive: [2] | [6] | [8]

C#C[C@]1(O)CC[C@H]2[C@@H]3CCc4cc(OC5CCCC5)ccc4[C@H]3CC[C@@]21C
inactive: [1] | [2] | [9] | [10]

Cc1ccccc1S(=O)(=O)O
inactive: [1] | [2] | [3] | [10] | [8]

O=C(O)CC(=O)C(=O)O
inactive: [1] | [2] | [3] | [10]

CCN(CC)CCNC(=O)c1cc(Br)c(N)cc1OC
not listed: [9]
inactive: all other assays above

O=C1OC(=O)C2C3C=CC(C3)C12 (centres undefined)
inactive: [1] | [2] | [9] | [10]

O=C(O)C1(C(=O)Nc2ccc(Cl)cc2Cl)CC1
inactive: [1] | [3] | [4] | [10] | [8]
active: [2] 6.33 µM | [5] 13.7 µM

CCCCCCCC#N
not listed: [3] | [4] | [5]
inactive: all other assays above

CC(C)Nc1ccc(NC(C)C)c2c1C(=O)c1ccccc1C2=O
active: [1] 20.1 µM | [2] 33 µM
inactive: [3] | [4] | [5]

C[N+]1(CC2COC(c3ccccc3)(C3CCCCC3)O2)CCCCC1 (centres undefined)
not listed: [4] | [6] | [9]
inactive: all other assays above

NS(=O)(=O)c1ccc(N2CCCCS2(=O)=O)cc1
not listed: [4] | [9]
inactive: all other assays above

O=C(CS)Nc1ccccc1
inactive: [1] | [2] | [3] | [10] | [8]

NCC(=O)CCC(=O)O
inactive: [1] | [2] | [3] | [8]

CC(C)Cc1ccc(C(C)C(=O)OCc2ccccn2)cc1 (centres undefined)
inactive: [1] | [9] | [3] | [10]

O=C(O)c1ccc(S(=O)(=O)O)cc1C(=O)O
inactive: [1] | [2] | [5] | [10] | [7] | [8]
